# Several values for one entry are separate records, joined by “and”; a condition that tells them apart may be missing. Identical values can stand only once. About 83,000 compounds went through this panel and 20% of them were active in at least one assay; those are over-represented in the sample as a whole.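 A percent growth of 40 corresponds to 60% growth inhibition; 0 means no net growth; -100 means all cells died. Active threshold: below 10.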 Activity calls are given as the source filed them.
# How the values were obtained:
# Assay in all cases: NCI-60 one-dose screen, 48 h (100 = growth as untreated, 0 = no growth, -100 = all killed)
# T-47D breast = conditions: 10 µM unless noted
# BT-549 breast = conditions: 10 µM unless noted
# MDA-MB-435 melanoma = conditions: 10 µM unless noted
# MCF7 breast = tested on: MCF7 breast
# HCT-116 colon = conditions: 10 µM unless noted
# HCC-2998 colon = conditions: 10 µM unless noted
# KM12 colon = conditions: 10 µM unless noted
# SW-620 colon = conditions: 10 µM unless noted
SMILES,growth (T-47D breast),growth (BT-549 breast),growth (MDA-MB-435 melanoma),growth (MCF7 breast; 10 µM unless noted),growth (HCT-116 colon),growth (HCC-2998 colon),growth (KM12 colon),growth (MCF7 breast; 10 µM),growth (MCF7 breast; 100 µM),growth (SW-620 colon)
CCOC(=O)c1c(-c2ccc(OC)cc2)c(C#N)c2c(C#N)c(N)nn2c1N,12% (inactive),37% (inactive),-38.2% (active),13.2% (inactive),16% (inactive),62.9% (inactive),23.6% (inactive),–,–,–
COc1ccc2c(O)c(/C=C3\N=Nc4nc(C)ccc43)oc2c1CC1CCNCC1,89.5% (inactive),60.4% (inactive),42.7% (inactive),67.3% (inactive),35.3% (inactive),78.1% (inactive),38.2% (inactive),–,–,–
N=C(N)SCc1c2ccccc2c(CSC(=N)N)c2ccccc12,71.5% (inactive),102% (inactive),74% (inactive),38.3% (inactive),40.4% (inactive),79.5% (inactive),59.7% (inactive),–,–,–
Cc1ccc(Nc2nc(-c3cc(O)c(C)c(C)c3O)cs2)cc1,35.5% (inactive),98.1% (inactive),66.4% (inactive),71.9% (inactive),105% (inactive),112% (inactive),60.9% (inactive),–,–,–
Cc1cc2nc(C(Cl)Cl)nc(-c3ccc(Cl)cc3)n2n1,27.4% (inactive),52.5% (inactive),-25.2% (active),2.98% (active),-2.01% (active),-77% (active),–,–,–,–
COC1/C=C/OC2(C)Oc3c(C)c(O)c4c(O)c(c(C=NOC(c5ccccc5)c5ccccc5)c(O)c4c3C2=O)NC(=O)/C(C)=C/C=C/C(C)C(O)C(C)C(O)C(C)C(OC(C)=O)C1C (configuration not stated),-82.7% (active),32.7% (inactive),11.5% (inactive),10.9% (inactive),10.9% (inactive),-38.8% (active),5.8% (active),–,–,–
Cc1ccc(S(=O)(=O)Nc2cc(Sc3ccccc3)c(O)c3ccccc23)cc1,-1.22% (active),97.1% (inactive),-95.4% (active),64.1% (inactive),58.9% (inactive),106% (inactive),86.4% (inactive),–,–,–
CCCCCCCCCCCCCCCC[N+](C)(C)CCN(Cc1ccc(OC)cc1)c1ncccn1,-5.46% (active) and 42.2% (inactive),-75% (active) and 61.8% (inactive),-96.8% (active),20.1% (inactive) and 47.6% (inactive),-85.6% (active) and -62.4% (active),-76% (active) and 50.2% (inactive),-100% (active) and 33.6% (inactive),–,–,–
COC(=O)c1[nH]nc(OC)c1C1(C(C#N)c2nc3ccccc3s2)CCCc2ccccc21 (configuration not stated),84.1% (inactive),88.2% (inactive),104% (inactive),84.8% (inactive),104% (inactive),102% (inactive),97% (inactive),–,–,–
O=C(N=Nc1c(O)[nH]c2ccccc12)Nc1ccc(Br)cc1,91.6% (inactive),89% (inactive),90.4% (inactive),79.1% (inactive),88.6% (inactive),104% (inactive),92.4% (inactive),–,–,–
COc1cc(-c2nn(-c3cccc(NC(=O)CCN4CCN(C)CC4)c3)cc2-c2ccncc2)ccc1Cl,35.3% (inactive),22.4% (inactive),-46.3% (active),13.8% (inactive),17% (inactive),54.7% (inactive),22.2% (inactive),–,–,–
CC(C)(C)c1cc(C(C)(C)c2ccccc2)cc(Cc2cc(C(C)(C)c3ccccc3)cc(C(C)(C)C)c2O)c1O,95.3% (inactive),93.1% (inactive),115% (inactive),94.6% (inactive),93.1% (inactive),107% (inactive),106% (inactive),–,–,–
CC[C@]12CN3CCc4c([nH]c5ccccc45)[C@@](C(=O)OC)(c4cc5c(cc4OC)N(C)[C@H]4[C@@](O)(C(=O)OC)[C@H](OC(C)=O)[C@]6(CC)C=CCN7CC[C@]54[C@@H]76)CC(C3)[C@H]1O2 (some centres not stated),54.8% (inactive),-26% (active),-43.8% (active),–,0.479% (active),-14.6% (active),-17.6% (active),15.7% (inactive),35.1% (inactive) and -19% (active),–
CC1=CC(C)(C)NC(=S)N1c1ccc(Cl)cc1,92.8% (inactive) and 87.2% (inactive),99.1% (inactive) and 110% (inactive),101% (inactive) and 117% (inactive),101% (inactive) and 97.3% (inactive),99.6% (inactive) and 89% (inactive),105% (inactive) and 100% (inactive),101% (inactive) and 105% (inactive),–,–,–
CCOC(=O)CC1CSC(c2cccc(Cl)c2)=N1 (configuration not stated),102% (inactive),111% (inactive),112% (inactive),87.8% (inactive),97.2% (inactive),82.7% (inactive),108% (inactive),–,–,–
Cc1ccc(-c2nc3nc(-c4ccccc4)nc(N4CCCNCC4)c3o2)cc1,-45% (active),18% (inactive),-83.1% (active),-78.4% (active),-71.4% (active),-74.9% (active),-92.3% (active),–,–,–

SMILES,growth (T-47D breast),growth (BT-549 breast),growth (MDA-MB-435 melanoma),growth (MCF7 breast; 10 µM unless noted),growth (HCT-116 colon),growth (HCC-2998 colon),growth (KM12 colon),growth (MCF7 breast; 10 µM),growth (MCF7 breast; 100 µM),growth (SW-620 colon)
OCCN1CCN(CC/C=C2\c3ccccc3Sc3ccc(Cl)cc32)CC1,48.6% (inactive) and 57.4% (inactive),67.5% (inactive),-70.8% (active) and -44.4% (active),17.3% (inactive) and 4.22% (active),-59.8% (active) and -45.1% (active),-91.4% (active) and 12.7% (inactive),2.71% (active) and 36.2% (inactive),–,–,–
O=C1OCC2=C1C(c1cccc(C(F)(F)F)c1)c1cc3c(cc1N2CCO)CCC3 (configuration not stated),75% (inactive),22% (inactive),-44.3% (active),16.3% (inactive),4.17% (active),11.2% (inactive),4.92% (active),–,–,–
O=S(=O)(Nc1cc(Sc2cccc3cccnc23)c(O)c2ccccc12)c1ccc(F)cc1,-40.3% (active),30.7% (inactive),7.68% (active),-53.4% (active),-88.5% (active),40% (inactive),16.5% (inactive),–,–,–
Nc1nc2c(s1)CCc1cn(S(=O)(=O)c3ccccc3)cc1-2,81.6% (inactive) and 111% (inactive),84% (inactive) and 109% (inactive),91.1% (inactive) and 107% (inactive),93.4% (inactive) and 94.3% (inactive),84.5% (inactive) and 100% (inactive),111% (inactive) and 106% (inactive),94.6% (inactive) and 108% (inactive),–,–,99.7% (inactive) and 99.3% (inactive)
CN(C)c1ccc2nc3ccc(=O)cc-3sc2c1,28% (inactive) and 38.8% (inactive),52.5% (inactive) and 47.1% (inactive),40.7% (inactive) and -65.2% (active),-1.53% (active) and 1.73% (active),2.57% (active) and 9.4% (active),18.1% (inactive) and 39.7% (inactive),30.4% (inactive) and 32.8% (inactive),–,–,–
Fc1ccc(NC(c2ccc(F)cc2)C2CCN(CCCCc3ccccc3)CC2)cc1 (configuration not stated),22.4% (inactive),61.1% (inactive),43.8% (inactive),5.18% (active),-55.4% (active),16.3% (inactive),29.9% (inactive),–,–,–
COc1ccc(C(CC(=O)c2ccc3c(c2)OCO3)C(=O)O)cc1OC (configuration not stated),104% (inactive) and 91.9% (inactive),115% (inactive) and 106% (inactive),108% (inactive) and 102% (inactive),100% (inactive) and 96.6% (inactive),119% (inactive) and 97.1% (inactive),104% (inactive) and 105% (inactive),110% (inactive) and 95.7% (inactive),–,–,–
N#Cc1ccccc1OCC(=O)Nc1nc2c(s1)COc1ccccc1-2,86.2% (inactive),122% (inactive),104% (inactive),91.4% (inactive),102% (inactive),103% (inactive),105% (inactive),–,–,–
COc1ccc(-c2ccc(-c3ccc(C(=N)N)cn3)o2)cc1Cl,31.1% (inactive),57.8% (inactive),-69.4% (active),-31.1% (active),0.389% (active),67.5% (inactive),16.4% (inactive),–,–,–
Nc1nc(Nc2cccnc2)sc1C(=O)c1ccccc1F,33% (inactive),12.2% (inactive),39.2% (inactive),9.37% (active),3.8% (active),69.5% (inactive),5.5% (active),–,–,–
CCOc1nc(-c2ccccc2)cc2c(O)c(C(=O)N/N=C/c3ccc(N(C)C)cc3)[nH]c(=O)c12,218% (inactive),125% (inactive),118% (inactive),92.9% (inactive),112% (inactive),-14.8% (active),109% (inactive),–,–,–
COc1ccc(-c2csc(NC(=O)CN3CCN(CCO)CC3)n2)cc1NS(=O)(=O)c1cccc2c(N(C)C)cccc12,72% (inactive),82.1% (inactive),57.3% (inactive),59.6% (inactive),73.5% (inactive),73.2% (inactive),77.2% (inactive),–,–,–
COCCn1cc(-c2csc(-c3cn(C)c4ccc(F)cc34)n2)c2cccnc21,25.2% (inactive),63.8% (inactive),40.8% (inactive),25.9% (inactive),75.5% (inactive),49.6% (inactive),40% (inactive),–,–,–
Nc1[nH]nc(Nc2ccccc2)c1-c1nc2ccccc2s1,2.9% (active),38.1% (inactive),22.8% (inactive),12.4% (inactive),3.73% (active),18.3% (inactive),–,–,–,–
CCN(CC)CCOc1ccc(/C(=C(\Cl)c2ccccc2)c2ccccc2)cc1,23.4% (inactive) and 48.9% (inactive),43.4% (inactive) and 92.6% (inactive),7.34% (active),16.2% (inactive) and 27.4% (inactive),11.4% (inactive) and 57.8% (inactive),35.7% (inactive) and 98.3% (inactive),21.8% (inactive) and 75.9% (inactive),–,–,–
